Many of the other results were omitted from the sample, so hits are more common in it than they were.
STK33 inh: STK33 kinase inhibitors, primary screen, biochemical, luminescence, ADP-Glo, MBP substrate. Serine/threonine-protein kinase 33 (Homo sapiens), Q9BYT3. inhibition, % at 12.5 µM. 27,000 tested, 0.44% active. AID 2322, 2010; in the data active = inhibition above about 20%; inconclusive = no clear call, values can overlap the other calls
Target sequence (Q9BYT3 whole entry, looked up): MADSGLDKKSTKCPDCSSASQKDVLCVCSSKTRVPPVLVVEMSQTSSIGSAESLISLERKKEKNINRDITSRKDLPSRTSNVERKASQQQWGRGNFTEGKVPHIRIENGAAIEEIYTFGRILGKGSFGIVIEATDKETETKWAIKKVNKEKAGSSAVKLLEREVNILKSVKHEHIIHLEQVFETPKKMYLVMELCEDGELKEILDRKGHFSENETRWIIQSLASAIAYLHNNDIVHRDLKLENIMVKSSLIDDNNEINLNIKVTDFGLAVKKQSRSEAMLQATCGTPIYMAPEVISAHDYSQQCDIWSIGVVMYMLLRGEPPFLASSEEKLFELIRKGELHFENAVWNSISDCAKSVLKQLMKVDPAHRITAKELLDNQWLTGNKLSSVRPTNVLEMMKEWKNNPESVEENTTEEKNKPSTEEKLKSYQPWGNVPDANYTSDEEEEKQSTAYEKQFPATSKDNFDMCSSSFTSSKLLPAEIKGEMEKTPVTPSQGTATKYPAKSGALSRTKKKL
PD-1 reverse act: activators reversing PD-1 mediated T-cell inhibition, primary screen, luminescence, primary human CD4 T cells, PD-L1 beads. CellTiter-Glo 96 h. activation, % (concentration not given with the values). 29,000 tested, under 10 active; call rule not given here;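 note: 0% = median vehicle wells and 100% = positive control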
NOMO-1 viab: NOMO-1 AML cell viability reduction, primary screen, STK33 inhibitor project, CellTiter-Glo luminescence; NOMO-1 AML viability, 72 h; 37,000 tested, 7.5% active; inhibition, % (no concentration beside the values); in the data active = inhibition above about 80%; inconclusive = no clear call, values can overlap the other calls
An asterisk follows results filed as active; ? = inconclusive; · = not tested or not shown.

SMILES	STK33 inh	PD-1 reverse act	NOMO-1 viab
C[C@H](CO)N1C[C@H](C)[C@@H](CN(C)Cc2ccc(C(=O)Nc3ccccc3N)cc2)Oc2c(NC(=O)Nc3ccccc3)cccc2C1=O	·	-2.2	127.4*
C[C@@H]1CN([C@H](C)CO)C(=O)c2cc(NC(=O)Nc3cccc4ccccc34)ccc2O[C@@H]1CN(C)Cc1ccc(Oc2ccccc2)cc1	·	·	89.1*
COc1ccc(NC(=O)c2ccco2)cc1NC(=O)COc1cc(C)c(Cl)c(C)c1	7.4	-11.4	96.0*
CCOc1ccc(-n2c(SCC(=O)c3ccccc3)nnc2-c2ccncc2)cc1	4.5	-4.2	2.0
C[C@H](CO)N1C[C@H](C)[C@@H](CN(C)Cc2ccc(C(=O)O)cc2)Oc2c(NC(=O)Nc3ccccc3)cccc2C1=O	·	·	-27.6
Cc1cc(Cl)ccc1OCC(=O)Nc1cccc(NC(=O)c2ccccc2C)c1	2.2	-0.3	38.3
COC(=O)COc1ccc(NC(=O)c2ccc([N+](=O)[O-])c(C)c2)cc1	0.9	·	117.6*
CC(C)NC(=O)N(C)C[C@H]1Oc2ccc(NC(=O)Nc3ccc(C(F)(F)F)cc3)cc2CC(=O)N([C@H](C)CO)C[C@H]1C	-3.3	0.7	?
O=C(CC1(O)C(=O)N(Cc2ccc(Cl)cc2)c2ccc(Cl)cc21)c1ccc2c(c1)OCCO2 (centres undefined)	8.7	-2.0	129.4*
Nc1ncnc(Oc2cccc3cccnc23)c1[N+](=O)[O-]	0.4	-11.3	107.7*
COc1ccc(N2CCc3c(C)c(C#N)c4nc5ccccc5n4c32)cc1	·	-1.0	113.8*
C[C@@H]1CN([C@H](C)CO)C(=O)c2cccc(NC(=O)Nc3ccc(C(F)(F)F)cc3)c2O[C@H]1CN(C)C(=O)Nc1cccc2ccccc12	·	·	83.5*
CS(=O)(=O)N(CC(=O)Nc1cccc([N+](=O)[O-])c1)c1ccc2c3c(cccc13)CC2	-1.9	-0.7	25.6
C[C@H]1CN([C@@H](C)CO)C(=O)Cc2cc(NC(=O)Nc3ccc(F)cc3)ccc2O[C@@H]1CN(C)CC1CC1	3.3	0.0	8.1
Cc1ccc(S(=O)(=O)Nc2ccc3c(c2)C(=O)N([C@@H](C)CO)C[C@@H](C)[C@H](CN(C)Cc2ccc(Oc4ccccc4)cc2)O3)cc1	·	·	56.8
O=C(CCc1ccccc1)c1c(O)cc(O)cc1O	-2.6	0.8	-8.0
O=C(COc1ccc(S(=O)(=O)N2CCOCC2)cc1)Nc1ccc2c(c1)OCCO2	-7.9	-1.1	12.4
O=[N+]([O-])c1nn(-c2ccc(Cl)cc2)n(O)c1=NCc1ccccn1	1.2	-8.4	112.4*
CCCCC[C@H](O)/C=C/[C@H]1C=CC(=O)[C@@H]1C/C=C\CCCC(=O)O	1.6	2.2	40.9
C=C(C)C(=O)O[C@@H]1C2=C(C)C(=O)OC2(O)CC23OC2CC[C@H](C)[C@@]13C (some centres undefined)	-1.9	0.4	23.5
COC(=O)c1sc2c(C)cc(Cl)c(C)c2c1C(=O)Oc1ccccc1	·	-0.7	26.0
CCOC(=O)COc1ccc(-c2nc3c([nH]2)c(=O)n(C)c(=O)n3C)cc1OC	-1.2	2.3	149.3*
CC/C=C\C[C@@H]1C(=O)C=C[C@@H]1CCCCCCCC(=O)O	-13.2	-7.6	116.8*
O=C(CSc1nccc(=O)[nH]1)Nc1cccc(C(F)(F)F)c1	1.1	-0.8	30.9
COc1cc(/C=C2\Oc3cc(O)cc(O)c3C2=O)cc(OC)c1O	88.5*	2.0	26.4
SMILES	STK33 inh	PD-1 reverse act	NOMO-1 viab
COc1ccc(C(=O)C(C)Oc2cccc(NC(=O)c3ccc([N+](=O)[O-])cc3)c2)cc1 (centres undefined)	0.1	-0.4	52.8
CCOC(=O)CSc1n[nH]c(CN2c3ccccc3Sc3ccccc32)n1	-1.8	0.6	116.7*
C[C@@H]1CCCCO[C@H](CN(C)Cc2ccc(Cl)c(Cl)c2)[C@@H](C)CN([C@H](C)CO)C(=O)c2cc(NC(=O)Cc3ccccc3)ccc2O1	1.8	-5.1	44.3
Cc1c(CCC(=O)O)c(=O)oc2cc(OCc3cccc(F)c3)ccc12	-3.3	2.0	23.5
COc1ccc(S(=O)(=O)N(C)C[C@@H]2Oc3ccc(NC(=O)Nc4ccc(C(F)(F)F)cc4)cc3CC(=O)N([C@@H](C)CO)C[C@@H]2C)cc1	1.9	-3.7	102.2*
Cc1ccc(S(=O)(=O)c2ccc(C)cc2)cc1	·	-0.4	-1.6
C[C@@H]1CN([C@H](C)CO)C(=O)c2cccc(NC(=O)Nc3ccc(C(F)(F)F)cc3)c2O[C@H]1CN(C)Cc1ccc(Oc2ccccc2)cc1	·	-1.6	71.3
COc1ccc(NC(=O)Nc2ccc3c(c2)CC(=O)N([C@@H](C)CO)C[C@H](C)[C@H](CN(C)C(=O)Nc2ccc(C(F)(F)F)cc2)O3)cc1	-3.7	·	19.8
CCCC(O)c1ccc(C)cc1CCCCCC(=O)O (centres undefined)	-2.7	2.1	4.2
Cc1nnsc1C(=O)Nc1cccnc1	·	-0.6	14.0
COc1ccc(C#Cc2ccc3c(c2)[C@]2(C(=O)N3)[C@H](C(=O)O)[C@H]3C(=O)O[C@H](c4ccccc4)[C@H](c4ccccc4)N3[C@@H]2c2ccc(OCCO)cc2)cc1	15.5	·	·
Cc1ccc(S(=O)(=O)Nc2ccc3c(c2)CC(=O)N([C@@H](C)CO)C[C@H](C)[C@@H](CN(C)Cc2ccccc2)O3)cc1	0.2	0.4	90.6*
COC(=O)c1ccc(NC(=O)CC2Sc3ccc(C(F)(F)F)cc3NC2=O)cc1 (centres undefined)	·	1.0	66.3
C[C@@H]1CN([C@@H](C)CO)C(=O)c2cccc(NC(=O)Nc3ccc4c(c3)OCO4)c2O[C@@H]1CN(C)Cc1ccc(Oc2ccccc2)cc1	·	-3.8	94.6*
Cc1ccc(S(=O)(=O)Nc2ccc3c(c2)CC(=O)N([C@@H](C)CO)C[C@@H](C)[C@@H](CN(C)CC2CC2)O3)cc1	-8.9	·	8.3
Cc1ncsc1CCSc1nc2ccccc2c(=O)n1-c1ccccc1	10.7	-6.8	34.6
Cc1noc(C)c1S(=O)(=O)N(C)C[C@H]1Oc2ccc(NC(=O)Nc3ccc(C(F)(F)F)cc3)cc2CC(=O)N([C@@H](C)CO)C[C@H]1C	2.0	-1.0	91.7*
CCN(CC(=O)Nc1ccc2c(c1)OCCO2)S(=O)(=O)c1ccc2ccccc2c1	-2.4	3.6	-23.5
C[C@@H]1CCCCO[C@@H](CN(C)Cc2ccc(Cl)c(Cl)c2)[C@@H](C)CN([C@H](C)CO)C(=O)c2cc(NC(=O)Nc3cccc4ccccc34)ccc2O1	8.9	1.6	44.7
O=C(/C=C/c1ccccc1)CC(=O)/C=C/c1ccccc1	-0.5	0.3	57.8
COc1ccc(CN(C)C[C@H]2Oc3ccc(NC(=O)Nc4cccc5ccccc45)cc3C(=O)N([C@@H](C)CO)C[C@@H]2C)cc1	0.9	-0.6	19.7
COc1ccc2cc3[n+](cc2c1OC)CCc1cc2c(cc1-3)OCO2	-3.6	0.2	110.0*
COc1ccc(O)c(-c2cnc(=S)[nH]c2-c2cc(OC)ccc2OC)c1	·	-2.5	5.8
C[C@@H]1CN([C@H](C)CO)C(=O)c2cc(NC(=O)Nc3cccc4ccccc34)ccc2O[C@@H]1CN(C)Cc1ccc(C(F)(F)F)cc1	·	-5.4	?
COc1cccc(NC(=O)CCc2nc(-c3ccc(OC)c(OC)c3)no2)c1	-1.7	-3.5	2.4
Cc1ccccc1-c1nc2cc(NC(=O)COc3ccc(Cl)cc3)ccc2o1	-3.8	·	18.6
CC1(CO)CC(O)CC2(C)C3=C(CCC12)C(=O)OC3 (centres undefined)	1.5	0.9	-3.1
CO[C@H]1O[C@H](CO)[C@@H](OC(=O)Nc2ccc3c(c2)OCO3)[C@@H]2OC(=O)[C@H](Cc3ccccc3)C/C=C/C[C@@H](Cc3ccccc3)C(=O)O[C@@H]12	4.9	·	·

Assay outcomes from PubChem.
